From the supplement of paper PMC6555819

Each sequence was assayed on LXRb homodimer (NR concentration 270 nM) (assay: PBM binding z-score (relative to random genomic background probes); higher = stronger binding; sequences stand for … in GC…GCGATTGACAGCGTAGAATGAAGG).
Summary of the method: (§1)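 Custom Agilent 4×180K protein-binding microarrays carried double-stranded probes, each with a 34-nt variable region. These regions held direct-repeat seeds, single-nucleotide variants, half-site ablations and random human genomic background sequences. Ligand-free nuclear receptor dimers were incubated on the arrays for 1 h, antibodies against each partner (one per run) detected binding, and scanned fluorescence was regression-normalized. Binding z-scores take the random background probes as reference.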

Row | Sequence | PBM binding z-score
1 | TCAAGTTGGTCAAAGGTCACACACTCGAAATGCG | 1.33
2 | ACTAGCAGGCCAAGGATCACTCAAGATTAGTCCG | -0.598
3 | ACTTACGGGTCAGCGAGGTTATAGCACGCGTATA | 0.42
4 | TCTATCAGTTGATTAGGGCAACCGAAACAGCGGA | 0.266
5 | CCTTACGGGTCACTCCAGGTTATGGCATCGGAGT | -0.0375
6 | CCTTACGGGTCAAGGTTACAGCACGGGTGGTACG | -0.186
7 | CGTCCAAGGTCAAGGTCAGTGACAGAGACTCGAA | 0.819
8 | ATCTCTAGGGAAAGTTCAGTGAAAGATCGATAGA | 0.681
9 | ACAGACAGGTGATGAAGGTAACCCAGGCTATCAT | -0.475
10 | TCATATAGGTAAATGCGAGGTGAAAGTCCGATCT | -0.00137
11 | CAAACTAGGTCACAGAGGTCAAAGGCCGTGCGTA | 1.61
12 | CCTAGTTGGTGAGGAGGTCACACACCGGATATGA | 0.489
13 | CCTGCTAGGTCATGGTCAGCTAATCTACAGTATG | -0.244
14 | ATATGTAAGTTACATCCGGGTCATTCAGGCTATG | 0.757
15 | TCTTGTAGATCAGCAGGTTAAGACAGCTGGCCAA | -0.579
16 | TCTGCTAGGTCATTTGGTCAGCTAACGAGCTGCC | 1.81
17 | CCTACTGGGCCACGAAAGGTCAGTGATTCAGTGA | -0.661
18 | CCTACTGGGCCAAGGTCATTTATCAGTCAAAGCA | 0.242
19 | ATATGTAGGTTACATCCGGGTCCTTCAGGCTATG | 0.758
20 | AGAATGAGGTTATACGTAGATTAGGGAAGAAAGT | 0.111

Row | Sequence | PBM binding z-score
21 | CCTAGTTGGTCAAGGTCAGACACGCTATAGGTAC | 0.541
22 | TGATTGAGGTTAAAGATCAGGGAACGTGGCGTCG | 0.589
23 | CCTGCTACGTCAATGGTCAGCTAAAGCAGCTCGC | -0.36
24 | ACTATTAGTTGACTTAGGGCGACCGATACGACGC | 0.794
25 | ATCTCTAGGTAAACTTCAGTGAAAGATCGATAGA | 1.21
26 | CTACCAAGGTGAACACGGTCGTTGATTACTATTC | -0.319
27 | ATCTCTAGGTTACCAAGTTCAGTGAATGCCGAAC | 1.16
28 | CCTAGGAGGACAGAAGGTCAGAGCTGTCCGCTTT | -0.837
29 | AGTCAAAGTTCAGGACGAGGTGACGTAAAGCACG | 0.0614
30 | CCTACTGGTCCATTCAGAGGTCATTGATCATATG | 1.12
31 | ACTATTAGTTGGCTTAGGGCAACCGATACGACGC | 0.573
32 | TCTGCTAGGTCAACGATGGTGAGCTAATCTGCTA | -0.262
33 | ATATGTAGGTTACATCCGTGTCATTCAGGCTATG | 0.59
34 | ACTATTGGTTGACTTAGGGCAACCGATACGACGC | 0.546
35 | GCTAGCAGGCCATTTGGGTCACGCAATGACGGGC | -0.491
36 | CGTCAAAGTTCAAGGTAACGTATCAGAAAGCAGC | 1.15
37 | CGTCAAAGTTCAACTAAGGTATCGTAAAGCACGC | 2.23
38 | CCTTACGCGTCACTCCAGGTTATAGCATCGGAGT | 0.803
39 | CCTCGGAGGACAGAATGTCAGAGCTGTCCGCTTT | -0.428
40 | CCGACTGGGGCAAAAGGTTACCATAAGCCAGCCC | -1.26

The sequences below were run on PPARa:RXRa (NR concentration 270 nM, RXRa partner concentration 90 nM) in the same assay as above.
Summary of the method: as §1

Row | Sequence | PBM binding z-score
41 | TCAAGTTGGTCAAAGGTCACACACTCGAAATGCG | 6.41
42 | ACTAGCAGGCCAAGGATCACTCAAGATTAGTCCG | 0.628
43 | ACTTACGGGTCAGCGAGGTTATAGCACGCGTATA | 4.9
44 | TCTATCAGTTGATTAGGGCAACCGAAACAGCGGA | 0.978
45 | CCTTACGGGTCACTCCAGGTTATGGCATCGGAGT | 4.24
46 | CCTTACGGGTCAAGGTTACAGCACGGGTGGTACG | 5.24
47 | CGTCCAAGGTCAAGGTCAGTGACAGAGACTCGAA | 5.76
48 | ATCTCTAGGGAAAGTTCAGTGAAAGATCGATAGA | 1.42
49 | ACAGACAGGTGATGAAGGTAACCCAGGCTATCAT | 0.302
50 | TCATATAGGTAAATGCGAGGTGAAAGTCCGATCT | 2.07
51 | CAAACTAGGTCACAGAGGTCAAAGGCCGTGCGTA | 6.36
52 | CCTAGTTGGTGAGGAGGTCACACACCGGATATGA | 3.86
53 | CCTGCTAGGTCATGGTCAGCTAATCTACAGTATG | 3.52
54 | ATATGTAAGTTACATCCGGGTCATTCAGGCTATG | 2.83
55 | TCTTGTAGATCAGCAGGTTAAGACAGCTGGCCAA | 0.79
56 | TCTGCTAGGTCATTTGGTCAGCTAACGAGCTGCC | 3.19
57 | CCTACTGGGCCACGAAAGGTCAGTGATTCAGTGA | 3.53
58 | CCTACTGGGCCAAGGTCATTTATCAGTCAAAGCA | 3.92
59 | ATATGTAGGTTACATCCGGGTCCTTCAGGCTATG | 3.17
60 | AGAATGAGGTTATACGTAGATTAGGGAAGAAAGT | 3.21

Row | Sequence | PBM binding z-score
61 | CCTAGTTGGTCAAGGTCAGACACGCTATAGGTAC | 2.78
62 | TGATTGAGGTTAAAGATCAGGGAACGTGGCGTCG | 4.47
63 | CCTGCTACGTCAATGGTCAGCTAAAGCAGCTCGC | -0.295
64 | ACTATTAGTTGACTTAGGGCGACCGATACGACGC | -0.104
65 | ATCTCTAGGTAAACTTCAGTGAAAGATCGATAGA | 0.408
66 | CTACCAAGGTGAACACGGTCGTTGATTACTATTC | 1.35
67 | ATCTCTAGGTTACCAAGTTCAGTGAATGCCGAAC | 2.15
68 | CCTAGGAGGACAGAAGGTCAGAGCTGTCCGCTTT | 1.93
69 | AGTCAAAGTTCAGGACGAGGTGACGTAAAGCACG | 3.67
70 | CCTACTGGTCCATTCAGAGGTCATTGATCATATG | 3.32
71 | ACTATTAGTTGGCTTAGGGCAACCGATACGACGC | -0.171
72 | TCTGCTAGGTCAACGATGGTGAGCTAATCTGCTA | 2.95
73 | ATATGTAGGTTACATCCGTGTCATTCAGGCTATG | 3.6
74 | ACTATTGGTTGACTTAGGGCAACCGATACGACGC | 0.0767
75 | GCTAGCAGGCCATTTGGGTCACGCAATGACGGGC | 2.23
76 | CGTCAAAGTTCAAGGTAACGTATCAGAAAGCAGC | 4.61
77 | CGTCAAAGTTCAACTAAGGTATCGTAAAGCACGC | 5.15
78 | CCTTACGCGTCACTCCAGGTTATAGCATCGGAGT | 0.54
79 | CCTCGGAGGACAGAATGTCAGAGCTGTCCGCTTT | -0.27
80 | CCGACTGGGGCAAAAGGTTACCATAAGCCAGCCC | 3.28
